Giardia killer: Giardia lamblia killing | Giardia lamblia trophozoite viability | AID 540267 | activity change, % at 7.66 µM, hits read low | 340,000 compounds, 0.15% hits; in the data active = activity change below about -80%; inconclusive = between about -30% and that limit;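 also: parasites exposed to compound for two days anaerobically before the ATP read; % is scaled to controls: 0 for no effect and ±100 for the full control effect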
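Trophozoite viability was measured as ATP-dependent luminescence, read 15-30 min after reagent addition. Before that, parasites at 100 cells/well were exposed to compounds for 48 h, anaerobically, at 37 deg C.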
BRCA1 expr up: increases BRCA1 expression | MCF7-BRCA1-FFLuc reporter, luminescence, 48 h; response scale: scaled: vehicle 0%, 10 µM genistein 100% | Potency, µM (top dose mostly 46.1 µM), for inactives: at the top dose activation, most hits filed as activators | 380,000 compounds, 1.1% hits | AID 624202; also: potency is read from the fitted curve at half-maximal effect; nearly all actives have a fitted effect of over 80% in size
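First, MCF7-BRCA1-FFLuc cells (2000/well) attach for 2 h; next, compounds are pin-added and incubated 48 h at 37 °C; finally, luciferase reagent is added and luminescence read after 15 min.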
RORg inh: blocks mouse ROR gamma transcriptional activity; Drosophila S2 Gal4-RORgamma UAS-luciferase reporter, 20 h; 310,000 compounds, 5.4% hits; Potency, µM (doses to about 53.6 µM), inactives show at the top dose activity change, negative = inhibition, usual class: inhibitors; P51450; also: potency is read from the fitted curve at half-maximal effect; % is scaled to controls: 0 for no effect and ±100 for the full control effect; nearly all actives have a fitted effect of over 60% in size
Target sequence (P51450 whole entry, looked up, the tested form may be a part): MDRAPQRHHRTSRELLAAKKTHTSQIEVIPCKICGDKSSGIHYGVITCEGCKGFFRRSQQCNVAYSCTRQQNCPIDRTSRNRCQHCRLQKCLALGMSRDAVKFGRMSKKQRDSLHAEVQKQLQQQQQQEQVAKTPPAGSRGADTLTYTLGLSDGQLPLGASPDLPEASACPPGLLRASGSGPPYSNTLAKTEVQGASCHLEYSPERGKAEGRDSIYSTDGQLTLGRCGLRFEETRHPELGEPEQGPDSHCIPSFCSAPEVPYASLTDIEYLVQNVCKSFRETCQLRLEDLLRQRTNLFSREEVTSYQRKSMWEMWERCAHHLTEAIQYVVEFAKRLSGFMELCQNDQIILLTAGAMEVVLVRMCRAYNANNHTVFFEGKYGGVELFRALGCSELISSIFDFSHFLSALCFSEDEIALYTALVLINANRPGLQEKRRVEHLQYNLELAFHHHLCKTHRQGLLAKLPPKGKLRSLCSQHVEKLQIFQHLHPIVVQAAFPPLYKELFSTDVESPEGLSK
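Stable Schneider cell line, Gal4 DNA-binding domain fused to ROR gamma, UAS-luciferase. Cmpd 1 hr RT → CuSO4 700 uM final → 20 hr RT → luciferase reagent 10 min → luminescence.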
Gal4-VP16 FLuc: inhibits Gal4-VP16 luciferase reporter, ROR gamma counter-screen; Drosophila S2 Gal4-VP16 UAS-luciferase, luminescence, 20 h; Potency, µM (highest dose often 53.6 µM), for inactives: top-dose activity, negative = inhibition, hits mostly inhibitors; 310,000 compounds, 3.5% hits;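 also: Gal4-VP16 expression switched on by copper sulfate through the metallothionein promoter; potency is read from the fitted curve at half-maximal effect; % is scaled to controls: 0 for no effect and ±100 for the full control effect; nearly all actives have a fitted effect of over 50% in size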
p53 reactivator: re-activators of mutant p53; Potency, µM (titrated, usually from 92.2 µM), for the others: at the highest dose activity change, positive = activation, most hits filed as activators; H1299 p53-A138V BP100-luciferase reporter, luminescence, 24 h; 320,000 compounds, 0.063% hits; AID 504706; also: potency is read from the fitted curve at half-maximal effect; % of control where 0% means no effect; nearly all actives have a fitted effect of over 45% in size
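p53-null H1299 cells stably carrying temperature-sensitive p53-A138V and a BP100-luciferase reporter were pinned with compounds (4-point, 1:5 series) and held 24 hrs at 37 deg C. Luminescence was read 10 min after detection reagent.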
ELG1 repair inh: inhibitors of ELG1-dependent DNA repair in HEK293T cells | 330,000 compounds, 2.3% hits | Potency, µM (doses to about 46.1 µM), for inactives: top-dose activity change, negative = inhibition, actives largely listed as inhibitors | AID 504467 | HEK293T ELG1-luciferase reporter, luminescence, 16 h; DNA damage induced by 5-fluorouridine; also: potency is read from the fitted curve at half-maximal effect; % is scaled to controls: 0 for no effect and ±100 for the full control effect; nearly all actives have a fitted effect of over 55% in size
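Reporter activity after DNA damage by 5-fluorouridine is monitored. Compound-treated cells incubate 16 hr at 37 °C, then ONE-Glo is added for 30 min before luminescence reading.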
Starred values were filed as active, the others as inactive; ? = inconclusive; . = not tested or not shown; [ ] = another dose, or the depositor's remark. Compounds with a hit are over-represented: about 7.6% of the library has one in this group of screens. Unless noted, calls follow the shape of the dose curve; as a rule, active = well fitted curve in the direction sought with a large enough effect; inconclusive = small, poorly fitted or top-dose-only effect, or another doubt; inactive = no such curve, though single readings can be large; an effect the other way counts as inactive or inconclusive.

SMILES	Giardia killer	BRCA1 expr up	RORg inh	Gal4-VP16 FLuc	p53 reactivator	ELG1 repair inh
COc1cccc(C(=O)Nc2ccccc2)c1	-18	?	15%	4%	?	?
CS(=O)(=O)N1CCC(C(=O)Nc2ccccc2Sc2ccccc2)CC1	-3	1%	?	5.6µM*	9%	10%
CCOC(=O)c1c(C)c(C(=O)NCc2ccccn2)c(C)n1C	-8	4%	18%	-8%	-2%	2%
O=C1Nc2ccccc2/C1=C\C(=O)c1ccccc1	-13	-10%	13µM*	?	-11%	?
COc1cc2c(cc1OC)C1(Nc3c-2c(Cc2ccccc2)nn3-c2ccccc2)C(=O)Nc2ccccc21 (configuration not stated)	4	-44%	27%	-6%	0%	13µM*
CN1CCN(c2ccc(S(=O)(=O)N3CCCCC3)cc2NC(=O)Cc2c(F)cccc2Cl)CC1	-19	-34%	.	.	-1%	10%
C=CC[C@H](CC(=O)N(CCO)Cc1ccccc1)C(=O)N[C@H](COC(=O)[C@@H](CC=C)Cc1ccc(F)cc1)C(C)(C)C	6	-52%	.	.	12%	?
COc1ccc(N(C(=O)Cn2nnc3ccccc32)C2(C(=O)NC3CCCC3)CCCCC2)cc1	-3	-4%	20%	2%	-1%	-4%
Cc1c(C(=O)N(C)Cc2ccc(OC(F)F)cc2)oc2ccccc12	3	0%	19%	-6%	-3%	11%
CCOC(=O)c1oc2ccc(S(=O)(=O)n3nc(-c4ccccc4)cc3N)cc2c1C	13	-58%	-36%	11µM*	2%	?
Cc1cccc(NC(=S)/N=C(\N)Nc2nc(C)c3cc(C)ccc3n2)c1	45	-44%	7.1µM*	4.5µM*	9%	-18%
CCCCCCCCn1cnc2c(N)c(C)c(C)cc21	12	-20%	10µM*	?	0%	10%
COc1ccc2oc(=O)c(C(=O)Nc3ccccc3O)cc2c1	13	?	8.9µM*	?	7%	?
CC12C=C(/C=C/c3ccc(Br)cc3)C(C)(C1)[C@H](c1ccc(Br)cc1)CC2=O (some centres not stated)	.	.	1%	2%	.	.
S=C(Nc1ccc(Oc2ccccc2)cc1)NC1CCCCC1	-7	-75%	2.2µM*	-4%[0.365 µM]	18%	-11%
O=C(COc1ccccc1/C=C1\SC(=O)NC1=O)Nc1ccc(F)cc1	-13	-47%	7%	-2%	-2%	-7%
C=CCNC(=S)NNC(=O)c1csc(C)c1C	6	-46%	?	7.9µM*	2%	25%
COc1ccc(/C=C/c2ccc3c(Br)ccc(O)c3n2)cc1	1	0%	3.2µM*	3.5µM*	17%	?
COc1ccc(NC(=S)N(CCCN2CCOCC2)Cc2ccco2)cc1	-13	-8%	4%	-5%	0%	1%
O=C(NC1=NCCS1)c1ccccc1OCc1ccccc1Cl	16	-19%	10µM*	?	-1%	1%
COc1ccccc1-c1ccc(C(=O)O)o1	7	?	-8%	4%	?	?
NS(=O)(=O)c1ccc(CCNC(=O)c2ccc[nH]c2=S)cc1	-3	-6%	?	11µM*	-7%	4%
Cc1ccc2c(c1)nnn2C1CCN(CC(=O)N(c2ccccc2)c2ccccc2)CC1	-3	-21%	1%	0%	-5%	16µM*
CC(C)N=c1scc(-c2ccco2)n1/N=C/c1ccc(O)c(O)c1	-16	-18%	1.4µM*	16µM*	23%	?
COc1ccc(NC(=S)N2CCN(c3ccccn3)CC2)cc1	-16	4%	-24%	-6%	0%	-12%
SMILES	Giardia killer	BRCA1 expr up	RORg inh	Gal4-VP16 FLuc	p53 reactivator	ELG1 repair inh
CNC(=O)/C(C#N)=C/c1c(N2CCCCCC2)nc2ccccn2c1=O	-3	-13%	8%	0%	-4%	-1%
CCNc1ccc(N=Nc2c(C)n(C)n(-c3ccccc3)c2=O)cc1	-98*	9%	10%	-6%	-4%	?
CN(C)c1ccc(-c2nc(Nc3ccncc3)c3ccccc3n2)cc1	.	.	?	16µM*	.	.
CC(=O)Nc1nc2ccccc2n1Cc1ccccc1Cl	2	-45%	0.89µM*	2.2µM*	4%	?
COc1ccc(OC)c(CCNC(=O)CN2C(=O)COc3ccc(S(=O)(=O)N4CCCCCC4)cc32)c1	.	-28%	.	.	.	.
CCCOc1ccc(C(=O)NNC(=S)NC(=O)c2cccs2)cc1	-23	-32%	8.9µM*	7.9µM*	24%	?
C=CCn1c(C)c(C(C)=O)c(N2CCCC2)nc1=S	3	45%	-19%	2%	1%	3%
CCOc1ccc(-c2[nH]ncc2Oc2ccccc2OC)c(O)c1	-14	-41%	16µM*	?	-3%	-5%
COc1ccc(C(=O)Nc2nc3ccccc3s2)cc1	?	-25%	5µM*	?	-14%	?
O=C(c1ccc(F)cc1)c1cc2ccccc2o1	-1	11µM*	?	11%	?	?
C/C(=N\O)c1ncc(C(F)(F)F)cc1Cl	8	16%	-6%	-14%	0%	1%
N#CC1(Nc2ccc([N+](=O)[O-])cc2)CCCC1	17	-16%	.	.	.	.
Cc1ccc(C(=O)NC(=S)Nc2ccccc2C(F)(F)F)c(C)c1	0	11%	3%	-11%	6%	-1%
COc1ccccc1CNC(=S)NCc1ccc(F)cc1	4	-9%	7.1µM*	7.9µM*	-6%	-5%
COc1ccc(C(=O)c2nccc3cc(OC)c(OC)cc23)cc1OC	3	-14%	.	.	-8%	?
CN1CCN(c2nc(NCc3ccco3)nc(N)c2[N+](=O)[O-])CC1	-9	0%	20%	-9%	-2%	-2%
O=C(COC(=O)CNC(=O)c1ccccc1)Nc1ccc(Cl)cc1C(F)(F)F	12	-1%	1%	1%	5%	-1%
CSc1ccccc1C(=O)N1CCN(c2cccc(Cl)c2)CC1	-6	-93%	4%	-3%	-5%	21µM*
CCC(C)(C)C1CCC2(CC1)NC(=S)N(c1ccccc1)N2 (configuration not stated)	9	12%	?	?	4%	8.2µM*
COc1ccc(-c2nnc(NC(=O)CSc3ccccc3)s2)cc1OC	8	-1%	?	22µM*	10%	24%
